Results: PubChem BioAssay AID1030 (National Center for Advancing Translational Sciences (NCATS), 2008)
In all, about 220,000 compounds went through this assay and about 16,000 (7.3%) were called active. Not shown: some 25% with an inconclusive outcome. The entries come from a sample that favours actives as a whole. Values without a mark were called inactive. The call rests on the fitted dose curve; in most records, active means well fitted inhibition curve with a large enough effect (not every such curve was filed as active); inconclusive means small, poorly fitted or top-dose-only effect, or another doubt; inactive means no such curve, though single readings can be large or run the other way.

These compounds were tested against Aldehyde dehydrogenase 1A1 (Homo sapiens) (UniProt P00352) (assay: qHTS Assay for Inhibitors of Aldehyde Dehydrogenase 1 (ALDH1A1)). Conditions: Purified ALDH1A1, NADH fluorescence, propionaldehyde substrate; series mostly up to 75.3 µM; activity, negative = inhibition: at the top concentration.
Potency means the concentration at half of the fitted maximal effect.
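Wherever activity, negative = inhibition is given: plate controls were no enzyme wells and a reference inhibitor.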

Sequence of Aldehyde dehydrogenase 1A1 (Homo sapiens) (P00352 whole entry, looked up): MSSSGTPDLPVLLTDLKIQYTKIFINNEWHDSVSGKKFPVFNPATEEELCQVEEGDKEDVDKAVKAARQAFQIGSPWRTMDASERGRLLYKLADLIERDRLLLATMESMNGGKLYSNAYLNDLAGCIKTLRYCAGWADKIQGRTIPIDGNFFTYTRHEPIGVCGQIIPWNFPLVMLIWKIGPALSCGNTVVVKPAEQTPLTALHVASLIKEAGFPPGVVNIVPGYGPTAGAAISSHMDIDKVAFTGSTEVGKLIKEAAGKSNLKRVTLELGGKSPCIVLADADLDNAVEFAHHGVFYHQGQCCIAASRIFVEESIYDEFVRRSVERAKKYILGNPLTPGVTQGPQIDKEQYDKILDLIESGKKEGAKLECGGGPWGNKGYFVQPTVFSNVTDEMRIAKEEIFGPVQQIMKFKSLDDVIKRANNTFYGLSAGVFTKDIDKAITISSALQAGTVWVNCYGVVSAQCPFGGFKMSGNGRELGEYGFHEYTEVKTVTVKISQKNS

SMILES | activity, negative = inhibition | Potency
O=C1c2ccccc2C(=O)N1CCCSc1ccccc1 | -6.74% [at 13.5 µM] | –
CCC(C(=O)OCC(=O)Nc1ccc(C(=O)Nc2ccc(OC)cc2)cc1)c1ccccc1 (stereo not given) | 3.04% | –
O=C(Nc1ccccc1)N1CCN(C(=O)Nc2ccccc2)CC1 | 1.94% | –
CCOC(=O)c1nn(-c2cccc(C)c2)cc1C(=O)c1ccccc1 | – | 5.01 µM (active)
COc1cccc(Cn2c(=O)c(C)nc3cnc(Oc4ccccc4)nc32)c1 | -15% | –
O=C1CN(C(=O)COC(=O)c2cnc(Cl)c(Cl)c2)c2ccccc2N1 | – | 1.26 µM (active)
Cc1ccccc1CC1(CO)CCCN(C(=O)c2cc(-c3ccccc3)no2)C1 (stereo not given) | 6.3% | –
Cc1ccc(-c2csc(NC(=O)Cn3[nH]c(=O)c4ccccc4c3=O)n2)cc1 | 3.41% | –
COc1ccc(N2CCN(c3ccc([N+](=O)[O-])cc3Cl)CC2)cc1 | 4.73% | –
Cc1nc2ccccc2c(=O)n1CCCn1ccnc1 | 12.8% | –
O=C(O)C1C2C=CC(C2)C1C(=O)N1CCN(CCO)CC1 (stereo not given) | 6.75% | –
CC(C)Oc1ccc(CCc2nnc(SCC(=O)O)n2-c2ccccc2)cc1 | -1.79% | –
O=C1CCC[C@@H]2CC(N3CCCCC3)C[C@@H]3CCN1[C@H]23 (stereo not given in full) | 3.52% [at 120 µM] | –
CCOC(=O)c1sc(NC(=O)CSc2nc3c(c(=O)n2-c2ccccc2)SCC3)c(C(=O)OCC)c1C | 3.33% | –
CCc1nc(C)cn1S(=O)(=O)c1cc(OC)c(C)cc1C | 3.56% | –
Cc1ccc2nc(-c3ccncc3)cc(C(=O)Nc3ccc4c(c3)OCCO4)c2c1 | -5.9% | –
Cn1c(=O)n(CCc2ccccc2)c(=O)c2c1nc1n2CCCN1c1ccccc1 | – | 8.91 µM (active)
CC1Cc2ccccc2N1S(=O)(=O)c1c(N)n(C)c(=O)n(C)c1=O (stereo not given) | 6.39% | –
Cc1nnc(SCCCCSc2nnc(C)c(=O)[nH]2)[nH]c1=O | -9.54% | –
CCN(c1ccccc1)S(=O)(=O)c1cccc(C(=O)O)c1 | 13.3% | –
O=C(CN1C(=O)COc2ccccc21)Nc1ccc(F)cc1 | – | 22.4 µM (active)
COc1ccc(NC2=CC(=S)NC(C)(C)C2)cc1 | 1.47% | –

SMILES | activity, negative = inhibition | Potency
CCN(CC)c1ccc2cc(C(N)=O)/c(=N\NC(=O)c3ccncc3)oc2c1 | -10.6% | –
CC1CCCCC1NC(=O)CCS(=O)(=O)c1cccc2nonc12 (stereo not given) | – | 10 µM (active)
CC(C)C(=O)NC(=S)Nc1ccccc1F | -5.01% | –
CC(=O)[C@H](C(c1ccccc1)N1CCOCC1)N1CCOCC1 (stereo not given in full) | -3.8% [at 13.5 µM] | –
O=C(c1ccco1)N1CCC[C@@]2(CCN(Cc3nccs3)C2)C1 | – | 25.1 µM (active)
CCOC(=O)/C(C#N)=C\c1c(C)cc(C)c(COC(C)=O)c1C | 1.88% | –
COc1ccc2[nH]cc(CCNc3nc(-c4cccc(NS(C)(=O)=O)c4)nc4ccccc34)c2c1 | -0.602% | –
COc1ccc(N2CCN(C(=O)C3CCN(S(=O)(=O)c4ccc(C)cc4)CC3)CC2)cc1 | -7.46% | –
COc1ccccc1C1CCN(C(=S)Nc2ccc(Br)cc2)CC1 | -10.1% | –
C/C(=N\Nc1nc(N2CCOCC2)nc(N2CCOCC2)n1)c1ccc([N+](=O)[O-])cc1 | -6.49% | –
COCc1c(C(=O)OCc2c(C)noc2C)oc2ccccc12 | -8.05% | –
Cc1ccc(Cl)cc1NC(=O)C1CCN(S(C)(=O)=O)CC1 | 7.3% | –
O=C(NCc1ccco1)c1ccc(Cn2c(=O)c3sccc3n(Cc3ccc(F)cc3)c2=O)cc1 | 7.09% | –
O=C(Nc1ccc(Cl)cc1)Nc1ccc(Oc2cccnc2)nc1 | -9.71% | –
COC(=O)c1cc(C)sc1NC(=O)CC1Nc2ccccc2NC1=O (stereo not given) | -11.8% | –
C/C(=N/OC(=O)c1cccc(C(F)(F)F)c1)c1cnccn1 | 9.46% | –
COc1ccc(CN2CCN(Cc3cn(C)nc3-c3ccccc3)CC2CCO)c(C)c1C (stereo not given) | -4.23% | –
C#CCNc1nc(C(C)C)nc2c1nnn2Cc1ccccc1F | – | 11.2 µM (active)
CCC(CC)NC(=O)/C=C/c1cccc([N+](=O)[O-])c1 | -3.2% | –
Cc1ccc(S(=O)(=O)N(C)C)cc1NC(=O)/C=C/c1cccs1 | – | 0.447 µM (active)
O=C(CSc1ccccc1)Nc1ccc(C(=O)Nc2cccc(O)c2)cc1 | -9.58% | –
O=C(Nc1ccc(Cl)cn1)c1ccc2c(c1)OCCO2 | 3.42% | –

SMILES | activity, negative = inhibition | Potency
CCCCNC(=O)Nc1c(C)cc(SC#N)cc1C | – | 0.562 µM (active)
CCOC(=O)CNC(=O)CSc1nnc(-c2cccc(OC)c2)n1CC | -1.64% | –
O=Cc1cn(Cc2ccccc2)nc1-c1cccnc1 | -6.61% | –
O=C(NC(=S)Nc1ccc(S(=O)(=O)N2CCOCC2)cc1)c1ccccc1[N+](=O)[O-] | – | 7.94 µM (active)
COc1cc(SC)ccc1C(=O)Nc1nc(C)cs1 | 7.61% | –
CCCCC(NC(=O)c1cccc(Br)c1)C(=O)O (stereo not given) | 5.42% | –
Cc1cccc(N(C(=O)Cc2cccs2)C(C(=O)NCc2ccco2)c2ccncc2)c1 (stereo not given) | 1.4% | –
CCOC(=O)N1CCN(C(c2cccnc2)c2ccc3cccnc3c2O)CC1 (stereo not given) | – | 1.58 µM (active)
C=CS(=O)c1sc(Cl)c(N2CCOCC2)c1[N+](=O)[O-] (stereo not given) | – | 2 µM (active)
Cc1ccccc1-n1c(C)cc(/C=C2\NC(=O)NC2=O)c1C | 0.873% | –
COc1cccc(N(Cc2nnc3n2CCCCC3)C(=O)Nc2ccccc2F)c1 | 0.321% | –
COc1ccc(-c2[nH]nc3c2C(c2ccncc2)C(C#N)=C(N)O3)cc1 (stereo not given) | -6.31% | –
COC(=O)C1=C(C)N(C)C(=O)NC1c1ccc([N+](=O)[O-])o1 (stereo not given) | – | 25.1 µM (active)
O=C(CNC(=O)C(c1ccccc1)c1ccccc1)N/N=C\c1ccc2c(c1)OCO2 | 4.74% | –
Clc1ncn(CCOc2ccccc2)c1Cl | 3.6% | –
CCOC(=O)Cc1ncccc1C(=O)Nc1ccc(OC)cc1 | 1.9% | –
CCCCn1c(SCC(=O)NCCc2ccc(OC)c(OC)c2)nc2c1c(=O)n(C)c(=O)n2C | -12.7% | –
CCN1CCN(CCCCOc2ccccc2F)CC1 | -7.76% | –
CN1CCN(c2nc(Nc3ccc(O)cc3)nc3ccccc23)CC1 | 3.31% | –
CCCN(CCC)S(=O)(=O)c1ccc(C(=O)NNC(=O)c2cc(OC)c(OC)c(OC)c2)cc1 | 17.2% | –
CN(CCc1ccccn1)C(=O)CCC1CCCN(Cc2ccccc2OC(F)F)C1 (stereo not given) | 11.8% | –
